Measurements: PubChem BioAssay
Calls of active or inactive are those of the source.

Columns and labels:
[1] = test system: Plasmodium falciparum Sir2 (PF13_0152, Sir2A); test: Plasmodium falciparum Sir2A binding compounds – biochemical, small-molecule microarray, 635 nm fluorescence, primary screen (AID 1098); conditions: fluorescence 635 nm, higher = more signal;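 further: score merges spot fluorescence intensity with its signal-to-noise ratio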
[2] = probe aDKK1 binding to arrayed compounds – biochemical, biotinylated probe, 635/667 nm fluorescence, primary screen (AID 1099); conditions: small-molecule microarray, higher = more signal;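 further: score merges 667nm spot fluorescence with signal to noise across triplicate slides; reference of the scale not given here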
[3] = probe aCHRDL2 binding to arrayed compounds – biochemical, biotinylated probe, 635/667 nm fluorescence, primary screen (AID 1100); conditions: small-molecule microarray, higher = more signal
[4] = change in splice reporter luminescence, either direction, cell-based, HEK293, spliceosome inhibition project, primary screen (AID 1101); conditions: HEK293 splicing luciferase reporter, 24 h, higher = more signal, called active from +8 up or from −8 down;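 further: HEK293 cells carrying a splicing-competent luciferase reporter gene; test concentration not given here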
[5] = molecular target: Fibroblast growth factor 10 (Homo sapiens) (UniProt O15520); test: compounds binding fibroblast growth factor 10 – biochemical, small-molecule microarray, 635 nm fluorescence, primary screen (AID 1102); conditions: FGF10 binding, fluorescence 635 nm, higher = more signal
[6] = test system: glycogen synthase kinase-3 (GSK3A per assay name; protocol says GSK3B); test: compounds binding glycogen synthase kinase-3 – biochemical, small-molecule microarray, 635 nm fluorescence, GSK3A, primary screen (AID 1103); conditions: fluorescence 635 nm, higher = more signal; further: the record names both GSK3A and GSK3B
[7] = molecular target: Epidermal growth factor receptor (Homo sapiens) (UniProt P00533); test: compounds binding epidermal growth factor receptor – biochemical, small-molecule microarray, 635 nm fluorescence, primary screen (AID 1104); conditions: EGFR binding, higher = more signal;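 further: score merges 667 nm emission intensity with spot signal to noise over triplicate slides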
[8] = molecular target: Follistatin-related protein 3 (Homo sapiens) (UniProt O95633); test: compounds binding follistatin-related protein 3 – biochemical, small-molecule microarray, 635 nm fluorescence, primary screen (AID 1105); conditions: FSTL3 binding, higher = more signal;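 further: score merges emission near 667 nm and signal to noise per printed spot across three slides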
[9] = molecular target: Dickkopf-related protein 1 (Homo sapiens) (UniProt O94907); test: small molecules binding DKK1 protein – biochemical, small-molecule microarray, 635 nm fluorescence scan, primary screen (AID 1106); conditions: higher = more signal;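 further: score merges emission near 667 nm with signal to noise over three replicate slides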
[10] = test system: Inhibin beta A chain (activin A); test: small molecules binding activin A – biochemical, small-molecule microarray, 635 nm fluorescence scan, primary screen (AID 1107); conditions: INHBA, higher = more signal;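 further: mouse activin A protein probed at 4.33 µg/mL on printed slides; score merges bound-protein fluorescence near 667 nm with spot signal-to-noise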

Sequence of Follistatin-related protein 3 (Homo sapiens) (O95633 whole entry, looked up): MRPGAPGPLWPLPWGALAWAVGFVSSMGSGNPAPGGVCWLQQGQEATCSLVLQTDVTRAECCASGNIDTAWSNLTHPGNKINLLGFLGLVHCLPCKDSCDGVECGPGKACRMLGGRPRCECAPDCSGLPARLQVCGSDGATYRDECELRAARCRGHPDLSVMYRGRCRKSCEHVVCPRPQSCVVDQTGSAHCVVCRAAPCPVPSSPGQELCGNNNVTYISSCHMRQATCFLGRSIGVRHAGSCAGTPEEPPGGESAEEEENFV
Sequence of Fibroblast growth factor 10 (Homo sapiens) (O15520 whole entry, looked up): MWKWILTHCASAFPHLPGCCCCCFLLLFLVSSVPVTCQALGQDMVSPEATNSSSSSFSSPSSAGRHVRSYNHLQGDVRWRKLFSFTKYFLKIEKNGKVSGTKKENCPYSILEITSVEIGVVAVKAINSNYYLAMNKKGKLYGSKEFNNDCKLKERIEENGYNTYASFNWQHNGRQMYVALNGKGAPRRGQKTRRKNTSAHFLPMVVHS
Sequence of Dickkopf-related protein 1 (Homo sapiens) (O94907 whole entry, looked up): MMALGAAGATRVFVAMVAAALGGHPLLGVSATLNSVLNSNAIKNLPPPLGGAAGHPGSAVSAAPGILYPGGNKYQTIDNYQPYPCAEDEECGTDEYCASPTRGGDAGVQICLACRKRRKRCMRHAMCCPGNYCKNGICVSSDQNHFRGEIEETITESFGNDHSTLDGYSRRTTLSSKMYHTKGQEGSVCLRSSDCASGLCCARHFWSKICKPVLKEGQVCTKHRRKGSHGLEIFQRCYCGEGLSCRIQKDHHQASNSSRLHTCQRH
Sequence of Epidermal growth factor receptor (Homo sapiens) (P00533 whole entry, looked up): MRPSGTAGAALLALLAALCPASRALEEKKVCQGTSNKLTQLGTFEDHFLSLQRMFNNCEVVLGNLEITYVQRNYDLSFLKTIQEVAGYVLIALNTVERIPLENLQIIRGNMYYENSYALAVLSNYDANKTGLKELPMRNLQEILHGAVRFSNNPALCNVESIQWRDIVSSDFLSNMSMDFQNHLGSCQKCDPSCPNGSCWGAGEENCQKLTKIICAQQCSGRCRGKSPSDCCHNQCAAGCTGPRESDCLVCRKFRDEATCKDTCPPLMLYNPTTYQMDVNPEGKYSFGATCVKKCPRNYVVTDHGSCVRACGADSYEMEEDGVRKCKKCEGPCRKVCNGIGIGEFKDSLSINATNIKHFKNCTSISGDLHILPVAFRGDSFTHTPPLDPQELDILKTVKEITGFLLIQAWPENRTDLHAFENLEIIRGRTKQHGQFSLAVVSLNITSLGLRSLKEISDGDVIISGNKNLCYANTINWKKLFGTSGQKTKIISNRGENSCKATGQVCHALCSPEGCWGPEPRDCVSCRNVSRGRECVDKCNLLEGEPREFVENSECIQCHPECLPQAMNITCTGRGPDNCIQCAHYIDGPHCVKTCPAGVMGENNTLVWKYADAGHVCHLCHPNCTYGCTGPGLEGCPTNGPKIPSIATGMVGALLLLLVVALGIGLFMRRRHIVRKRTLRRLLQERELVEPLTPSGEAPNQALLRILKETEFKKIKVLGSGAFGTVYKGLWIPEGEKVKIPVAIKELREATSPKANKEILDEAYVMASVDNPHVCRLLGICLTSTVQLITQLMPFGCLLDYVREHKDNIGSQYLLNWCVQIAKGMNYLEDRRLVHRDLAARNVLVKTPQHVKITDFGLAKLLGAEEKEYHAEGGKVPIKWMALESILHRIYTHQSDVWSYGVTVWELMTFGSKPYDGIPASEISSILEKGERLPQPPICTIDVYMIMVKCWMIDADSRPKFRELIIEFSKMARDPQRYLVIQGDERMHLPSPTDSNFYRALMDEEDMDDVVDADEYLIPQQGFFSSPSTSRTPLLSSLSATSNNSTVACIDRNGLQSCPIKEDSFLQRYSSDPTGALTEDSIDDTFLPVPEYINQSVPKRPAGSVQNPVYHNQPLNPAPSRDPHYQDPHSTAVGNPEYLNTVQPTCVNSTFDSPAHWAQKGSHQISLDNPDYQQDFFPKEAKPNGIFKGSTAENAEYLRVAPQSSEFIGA

Compound	composite z-score [1]	composite z-score [2]	composite z-score [3]	z-score [4]	composite z-score [5]	composite z-score [6]	composite z-score [7]	composite z-score [8]	composite z-score [9]	composite z-score [10]
C[N+](C)(C)CCCC[C@@H]1NC(=O)[C@@H]2C[C@H](C(=O)NCc3ccc(F)cc3)[C@H](c3ccc(O)cc3)N2C1=O	1.12	-0.277	0.216	1.26 (inactive)	0.535	-0.933	-0.617	-0.249	0.549	-0.879
CCOC(=O)C1=C[C@@H](C(C)(C)C)N(S(=O)(=O)c2ccc(C)cc2)[C@H]1c1ccc(C#N)cc1	0.895	0.328	0.113	-0.385 (inactive)	0.933	1.11	0.658	1.09	0.512	0.712
CN(C)CCCC[C@@H]1NC(=O)[C@H]2C[C@@H](C(=O)O)[C@@H](c3ccc(O)cc3)N2C1=O	2.03	2.45	1.64	-1.28 (inactive)	1.55	1.44	1.85	1.53	2.03	1.98
CN(C)C(=O)[C@]1(Cc2ccccc2)N=C(c2ccc(OCCCO)cc2)O[C@@H]1c1ccccc1CN=[N+]=[N-]	0.978	0.143	0.591	-0.741 (inactive)	1.23	1.33	0.0699	0.741	-0.124	0.406
COCCOC(=O)N1C(=O)[C@@]2(c3cc(C#CCCO)ccc31)[C@H](C(N)=O)[C@H]1C(=O)O[C@H](c3ccccc3)[C@H](c3ccccc3)N1[C@@H]2c1ccccc1OCCO	1.59	0.7	0.694	-0.871 (inactive)	0.738	1.3	0.375	0.911	0.403	0.042
C=CCNC(=O)[C@H]1[C@@H]2C(=O)O[C@@H](c3ccccc3)[C@@H](c3ccccc3)N2[C@@H](c2ccc(OCCO)cc2)[C@]12C(=O)Nc1ccc(C#CC3(O)CCCCCC3)cc12	1.19	0.514	0.446	-0.313 (inactive)	1.29	1.3	0.982	1.29	0.527	0.996
[N-]=[N+]=Nc1ccccc1C[C@]1(C(=O)N2CCOCC2)N=C(c2ccc(OCCCO)cc2)O[C@H]1c1ccccc1N=[N+]=[N-]	1.53	0.651	0.915	-0.591 (inactive)	1.41	1.31	0.857	1.47	1.42	1.3
C=C(CCCC)/C(=C/C[C@H](OC(=O)c1ccncc1)c1cccc(OCCO)c1)c1cnc2ccccc2c1	1.15	-0.138	-0.303	0.223 (inactive)	0.853	0.783	0.463	1.28	0.483	1.6
O=C1C[C@@](C(=O)NCc2ccccc2)(c2ccc([N+](=O)[O-])cc2)[C@@H](c2ccc(CO)cc2)N1C1CCCCC1	1.34	-0.437	0.538	-1.97 (inactive)	0.42	0.97	0.123	0.645	0.0339	0.953
COc1ccc(C(=O)Nc2cccc(CN3C(=O)[C@]4(O[C@H](CC(=O)N5Cc6ccccc6C[C@H]5CO)[C@@H]([Si](C)(C)c5ccc(OC)cc5)[C@@H]4C)c4ccccc43)c2)cc1	0.895	-0.245	-0.362	-0.865 (inactive)	0.946	0.955	1.24	1.42	1.34	1.21
CN(C)C(=O)[C@@]1(Cc2ccccc2CN=[N+]=[N-])COC(c2ccc(OCCCO)cc2)=N1	0.508	0.42	1.01	-0.51 (inactive)	-0.0391	-0.958	-0.916	-0.522	-1.19	0.744
O=C1O[C@H](Cc2ccccc2)[C@@H]2[C@H]3C=CCCC=C3CN2[C@H]1Cc1ccc(O)cc1	0.968	-0.271	-0.0179	0.192 (inactive)	-0.36	-1.16	-0.317	-0.17	-0.0128	0.991
COC(=O)[C@]1(CCC(=O)OC(C)(C)C)N=C(c2ccc(OCCCO)cc2)O[C@@H]1c1ccccc1N=[N+]=[N-]	0.911	0.254	0.855	-0.229 (inactive)	0.49	-0.107	-0.287	0.168	-0.281	0.809
CN(C)CCCC[C@@H]1NC(=O)[C@@H]2C[C@H](C(=O)NCCCCCN)[C@H](c3cccc(OCCO)c3)N2C1=O	0.789	-0.0024	-0.21	-1.66 (inactive)	0.824	1.16	0.428	0.567	0.565	-0.401
CCOC(=O)C[C@H]1[C@H](OC(=O)c2ccccc2-c2ccccc2)[C@@H](NC(=O)c2ccc3ccccc3c2)c2cc(OCCCO)ccc2N1C(=O)Cc1ccc(OC)cc1	-0.332	0.29	0.58	-0.897 (inactive)	0.125	-0.914	-0.201	-0.517	0.225	0.892
COC(=O)[C@H](Cc1ccccc1)N1CC2=CCCC=C[C@@H]2[C@H]1[C@H](O)Cc1ccccc1	1.33	-0.192	-0.306	-0.477 (inactive)	0.363	0.171	-0.244	0.525	0.29	0.702
